According to the supplement of paper PMC6555819:

The sequences below were run on PPARg:RXRa IVT, anti-PPARg (NR concentration 270 nM, RXRa partner concentration 90 nM) (assay: PBM binding z-score (relative to random genomic background probes); higher = stronger binding; sequences stand for … in GC…GCGATTGACAGCGTAGAATGAAGG).
Method in brief: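 Each nuclear receptor dimer, without ligand, was incubated for 1 h on custom Agilent 4×180K protein-binding microarrays. Binding was detected with antibodies against each partner (one per run), and scanned fluorescence was regression-normalized. The binding z-scores are referenced to random human genomic background probes.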

Sequence | PBM binding z-score
TCTTGTAGATCAAGCAGGTTAATAAAGCCTGAGT | 0.498
CCAGACAGGTGAAAGGTACCTCAGTCTGGTACGC | 1.96
CGTCCAAGGGCATAGGAGGTCAGTGAAGACAGAT | 2.11
CAAACTAGGTCACGATAGGTCAAAGTCGAATGAC | 9.21
TCTCGGAGGACACCAAGGTCAGAGCTTTCCAGAG | 1.11
TCATATAGGTAAAGGTGAAAGGCGAACGATATGA | 4.06
CGAACGAGGGCATGAGTTGATCGCAAATGCCGAT | 2.12
GCTCCTAGGTCAACTGATGGTCAGCTAAAGCTCG | 3.97
AGTCAAAGTTCATCTAGCTAACGTAAGATATGCT | 2.41
TTTCCAAGGTGAGCTGAGGTCGTTGATCCAACTC | 2.2
CCTAGCAGGCCAATCTGGGTTACTCAAGGCTTGA | 3.29
TCTGCTAGGTCAGTAGGTCAGCTAACGAGCTGCC | 6.23
CGTCCAAGGTCAAGGACAGTGAAAGAGACTCGAA | 3.38
CTCAAAAGGTCGTGCTCAGGTGAGTATACCAAAC | 2.03
ACTAGAAGGCCAAGTTTGGGTCACTCAAACAAAG | 1.25
GCAGACAGGTGAGACGCAGGTAACTCAGGGTGGC | 0.0836
ACTAGCAGGCCAAGGGTCAATCAAGATTAGTCCG | 3.74
AGTGAAAGTTCATCTAGGTAACGTAAGATATGCT | 3.41
CAAACTAGGTCACAGGAAGGTCAAAGTCCGCATG | 8.8
CGTCCAACGTCAATGCTAGGTCAGTGAAAGCATT | 0.146

Sequence | PBM binding z-score
AATGCAGGGTCACTAGGCCAGAGTAGGTACGAAT | 5.62
ACTGACAGGTGAGTGAAGGTAACTCAGCTGGACG | 1.07
ACTATTAGTCGACTTAGGGCAACCGATACGACGC | 0.646
TCATATAGGTAAATGCTAAGTGAAAGTCCGATCT | 2.11
CCTCGGAGGACGACAGGAGGTCAGAGCTGCCAGA | -0.00812
CCGACTGAGGCAAGGTTACCATAACGCACAGCCA | -0.0439
TTACCAAGGTGAAAGGTCGTCGATGCACGCCTTG | 5.42
CGAACTAAGTCAAGGACAGTGAATCTCCGCACGC | 0.214
CGTCTAAGGTCAGAGAGGTCAGTGAATGCCGAGT | 3.69
TGAATGAGGTGATAAGATCAGGGAACGTTGCAAA | 2.01
CCTAGCAGGCCAGGGTCACTGAAGCATTTCGCTT | 1.16
TTATATAGGTAAACAGGTGAAAGTCCGTAAGTTA | 6.8
TAGCCTAGGTCCGATCGGGCCAGTATACGCTATA | -0.553
AGAACGAGGGCAGGCTGAGTTGATAGCAGAGTAG | 1.53
GCTTACGGGTCAAAGATTATAGCATGAATAGAAT | 3.76
TCTAGCAGGCCACAGGGTCACTCAAGAGGTACGG | 2.41
TAGCCTAGGTCACTGGGCCAGTATAGTACGCATC | 5.27
TTACCAAGATGAAGGTCGTTGATCCCTCTGTAGA | 0.0475
GATATAGGGTCAAGGCCAGAGTACGCGTATTGAT | 4.64
GCGAATGGGGCAAAGCAGGTTACCATAAGGTTGG | 1.37
